# Records with an inconclusive call do not appear. Where a call stands in place of a potency, no number is given. The source made the active and inactive calls. Calls come from the whole dose curve.
# Target: Muscarinic acetylcholine receptor M1 (Homo sapiens) (UniProt P11229)
# Assay: Cholinergic receptor muscarinic 1 (CHRM1) small molecule antagonists, cell-based qHTS assay (AID 1963588); note: nearly all actives have a fitted effect of over 40% in size
# Details: CHRM1-CHO antagonist mode, calcium flux fluorescence; series mostly up to 61.5 µM
# From the text: National Center for Advancing Translational Sciences [NCATS]
# Division of Preclinical Innovation [DPI]
# U.S. Environmental Protection Agency [EPA]
# National Institutes of Environmental Health Sciences [NIEHS]
# National Toxicology Program [NTP]
# U.S. Food and Drug Administration [FDA]
# The CHRM1 is a muscarinic receptor. This receptor plays a crucial role in learning and memory processes and has long been identified as a promising therapeutic target for the improvement of cognitive decline in Alzheimer's disease (AD). The CHRM1-CHO cell line stably expressing human muscarinic acetylcholine receptor M1 (CHRM1) can be used for screening agonists and antagonists of interactions between CHRM1 and its ligands. The CHRM1-CHO Calcium Flux Assay is a homogeneous fluorescence-based assay for detecting the intracellular calcium level using FDSS kinetic plate reader system.
# Tox21 Assay Protocol Summary:
# CHRM1-CHO cells were dispensed at 1000 cells/3uL/well in 1536-well black-clear bottom plates using a Multidrop Dispenser. After the assay plates were incubated at a 37 C/5% CO2 incubator for 18 h, 3 uL of Dye Loading Buffer was transferred to the assay plate by a Flying Reagent Dispenser. The assay plates were incubated at 37 C for 1h. For antagonist mode, 23 nL of compounds dissolved in DMSO, positive controls or DMSO only was transferred to the assay plate by a pin tool. After 5 min incubation at room temperature, 1.5 uL of acetylcholine at 50nM was added to each well. The fluorescence intensity in the plates was measured using FDSS 7000EX kinetic plate reader for 3 min at 1 sec intervals. Each test compound was measured at 15 concentrations in three independent runs.
# Muscarinic acetylcholine receptor M1 (Homo sapiens), sequence (P11229 whole entry, looked up): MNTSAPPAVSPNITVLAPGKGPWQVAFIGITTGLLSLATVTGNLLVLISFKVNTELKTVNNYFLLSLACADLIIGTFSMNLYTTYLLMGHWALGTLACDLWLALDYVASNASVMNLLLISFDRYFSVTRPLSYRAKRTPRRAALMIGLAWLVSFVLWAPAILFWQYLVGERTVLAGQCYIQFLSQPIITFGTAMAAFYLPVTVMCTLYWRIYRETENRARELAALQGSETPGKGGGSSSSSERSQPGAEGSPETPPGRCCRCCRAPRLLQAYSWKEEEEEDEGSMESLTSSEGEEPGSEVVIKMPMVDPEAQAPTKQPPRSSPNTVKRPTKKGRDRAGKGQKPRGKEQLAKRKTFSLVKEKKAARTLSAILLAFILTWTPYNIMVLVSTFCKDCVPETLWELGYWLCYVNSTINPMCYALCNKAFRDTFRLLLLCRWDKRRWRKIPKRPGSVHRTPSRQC
row,Compound,Potency
1,C1=CCC(c2ccccc2)CC1 (stereo not given),inactive
2,CCN(CC)CCNC(=O)COc1ccc(Cl)cc1,inactive
3,COc1ccc2nc(NC(=O)Nc3ccccc3)sc2c1,inactive
4,O=C(O)CP(=O)(O)O,inactive
5,CC(=O)C=O,inactive
6,OCCN(CCO)CCN(CCO)CCO,inactive
7,O=C(O)CCN(C1(C(=O)NO)CCCC1)S(=O)(=O)c1ccc(Oc2ccc(F)cc2)cc1,inactive
8,CC1(C)S[C@@H]2[C@H](N=CN3CCCCCC3)C(=O)N2[C@H]1C(=O)O,inactive
9,C=CCON/C(CCC)=C1\C(=O)CC(C)(C)C(C(=O)OC)=C1O,inactive
10,O=C(O)c1cc(Cl)cc(Cl)c1,inactive
11,COc1ccc2sc(C(=O)Nc3nnn[nH]3)c(OC(C)C)c2c1,inactive
12,Cc1c(N)cccc1Cl,inactive
13,CCCCOC(=O)[C@@H](C)Oc1ccc(Oc2ccc(C(F)(F)F)cn2)cc1,inactive
14,CCCCCCCCCCCCCCNCCO,inactive
15,CCO[Si](CC)(OCC)OCC,inactive
16,Cc1ccc(C)c(N)c1,inactive
17,CC/C=C(\C)C=O,inactive
18,CCN(CC)CCc1nc(-c2ccccc2)no1,inactive
19,C=CC(=O)OCCOCC(CC)(COCCOC(=O)C=C)COCCOC(=O)C=C,inactive
20,CC(C)=CCC/C(C)=C/COC=O,inactive

row,Compound,Potency
1,CC(C)(C)N,inactive
2,CCCCCCCCCCCCCCCC(=O)OC[C@H](O)[C@H]1OC(=O)C(O)=C1O,inactive
3,NS(=O)(=O)Cc1noc2ccccc12,inactive
4,CCOc1ccc2ccccc2c1C(=O)N[C@@H]1C(=O)N2[C@@H]1SC(C)(C)[C@@H]2C(=O)O,inactive
5,OCC(F)(F)F,inactive
6,Cc1cccc(C)c1NC(=O)CN1CCCC1,inactive
7,CCOC(=O)c1c(N)sc2c1CCN(Cc1ccccc1)C2,inactive
8,C1COC(NC(C2CC2)C2CC2)=N1,inactive
9,C/C=C(\C)C(=O)OCCC(C)CCC=C(C)C (stereo not given),inactive
10,Cc1cc(N)c2cc(NC(=O)Nc3ccc4nc(C)cc(N)c4c3)ccc2n1,inactive
11,CC1(C)CC(O)CC(C)(C)N1,inactive
12,O=C(O)/C=C/c1ccc(/C=C/C(=O)O)cc1,inactive
13,Cc1cc(NS(=O)(=O)c2ccc(N)cc2)nc(C)n1,inactive
14,CCOC(=O)CC1(C)OCC(C)O1 (stereo not given),inactive
15,Nc1ncnc(Nc2ccccc2)n1,inactive
16,CCOc1cc(OCC)c(C(=O)CCC(=O)O)cc1OCC,inactive
17,O=C(c1ccccc1)c1ccc(Cl)cc1,inactive
18,FC1(F)C(F)(F)C(F)(F)C2(F)C(F)(C1(F)F)C(F)(F)C(F)(F)C1(F)C(F)(F)C(F)(F)C(F)(F)C(F)(F)C12F (stereo not given),inactive
19,ONc1ccccc1,inactive
20,C[C@H]1C[C@H]2[C@@H]3CCC4=CC(=O)C=C[C@]4(C)[C@H]3C(=O)C[C@]2(C)[C@@]1(O)C(=O)CO,inactive
